# Results filed as inconclusive are left out. Active and inactive are the calls of the source. The call rests on the fitted dose curve; in most records, active means well fitted cell-killing curve with a large enough effect; inconclusive means small, poorly fitted or top-dose-only effect, or effect the other way; inactive means no such curve, though single readings can be large or run the other way.
# Experiment: Quantitative highthroughput screen to assess conditional lethalithy of SEM cells grown in RPMI1640 with unreated serum (RPMI+s) (AID 1963883); further: nearly all actives have a fitted effect of over 35% in size
# Details: SEM B-ALL cells, CellTiter-Glo viability, 48 h; series mostly up to 45.8 µM
# Summary of the method: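 Each medium arm—HPLM with 10% dialyzed FBS, or RPMI1640 with 5 mM glucose and 10% untreated or dialyzed FBS—was screened against an 11-point, 3-fold compound titration for 48 h at 37 °C, with CellTiter-Glo luminescence as endpoint.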
# Potency means the concentration at half of the fitted maximal effect.
row,Compound,Potency
1,OCCNC1CCCc2c1[nH]c1ccc(-c3ccccc3)cc21 (centres undefined),16.6 µM (active)
2,NC1(c2ccc(-c3nc4ccn5c(=O)[nH]nc5c4cc3-c3ccccc3)cc2)CCC1,2.09 µM (active)
3,CN(C)CCOC(c1ccccc1)c1ccccc1,inactive
4,COc1cc2nc(N3CCN(C(=O)c4ccco4)CC3)nc(N)c2cc1OC,10.5 µM (active)
5,c1nc2nc(Nc3ccc(N4CCOCC4)cc3)nc(NC3CCCCC3)c2[nH]1,2.35 µM (active)
6,Cn1c(=O)c2c(ncn2CC(O)CO)n(C)c1=O (centres undefined),inactive
7,Cc1nc(N)sc1-c1ccnc(Nc2ccc(N3CCOCC3)cc2)n1,2.35 µM (active)
8,N#CCNC(=O)c1ccc(-c2ccnc(Nc3ccc(N4CCOCC4)cc3)n2)cc1,10.5 µM (active)
9,COc1cc(-c2nn(C3CCC(N4CCN(C(C)=O)CC4)CC3)c3ncnc(N)c23)ccc1NC(=O)c1cc2ccccc2n1C (centres undefined),inactive
10,O=C(Nc1ccc(OC(F)(F)F)cc1)c1sccc1NCc1ccnc2ccccc12,2.96 µM (active)
11,C[C@H](NC(=O)C(=O)Nc1ccccc1C(C)(C)C)C(=O)N[C@@H](CC(=O)O)C(=O)COc1c(F)c(F)cc(F)c1F,5.9 µM (active)
12,C[C@]12C=CC(=O)C=C1CC[C@@H]1[C@@H]2C(=O)C[C@@]2(C)[C@H]1CC[C@]2(O)C(=O)CO,inactive
13,CNC(=O)c1c(F)cccc1Nc1nc(Nc2cc3c(cc2OC)CCN3C(=O)CN(C)C)nc2[nH]ccc12,0.469 µM (active)
14,c1cnc2cc3c(cc2n1)C1CNCC3C1,inactive
15,CCCCCCCCCC(=O)N[C@@H](Cc1c[nH]c2ccccc12)C(=O)N[C@H](CC(N)=O)C(=O)N[C@@H](CC(=O)O)C(=O)N[C@@H]1C(=O)NCC(=O)N[C@@H](CCCN)C(=O)N[C@@H](CC(=O)O)C(=O)N[C@H](C)C(=O)N[C@@H](CC(=O)O)C(=O)NCC(=O)N[C@H](CO)C(=O)N[C@@H]([C@@H](C)CC(=O)O)C(=O)N[C@@H](CC(=O)c2ccccc2N)C(=O)O[C@@H]1C,inactive
16,S=C(NCc1ccc2c(c1)OCO2)N1CCN(c2ncnc3c2oc2ccccc23)CC1,42.9 µM (active)
17,NS(=O)(=O)c1ccc(Nc2nc(OCC3CCCCC3)c3[nH]cnc3n2)cc1,0.296 µM (active)
18,Nc1nc(N)c2nc(-c3cccc(O)c3)c(-c3cccc(O)c3)nc2n1,18.7 µM (active)
19,Cn1cnc2c1c(=O)[nH]c(=O)n2C,18.7 µM (active)
20,O=C(CN1C(=O)C2(CCCC2)NC[C@H]1c1cc(F)cc(F)c1)Nc1ccc2c(c1)C[C@@]1(C2)C(=O)Nc2ncccc21,inactive
21,COc1cc2c(Nc3ccc(NC(=O)c4ccccc4)cc3)ncnc2cc1OCCCN1CCOCC1,3.72 µM (active)
22,COc1cc2ncnc(Nc3cccc(Cl)c3)c2cc1OC,0.166 µM (active)
23,CNCCCC12CCC(c3ccccc31)c1ccccc12,inactive
24,COc1ccc(-c2cc3c(C)nc(N)nc3n(C3CCC(OCCO)CC3)c2=O)cn1 (centres undefined),0.469 µM (active)

# Source: PubChem BioAssay (NCATS)
